Out of some 330,000 compounds screened, about 940 (0.28%) were called active. No stated cut-off is given here; in the data, active means inhibition above about 12%; inactive means the rest. The sample as a whole holds a higher share of actives than the screen did.
Assay: growth inhibition of E. coli expressing H. pylori AddAB, primary screen, AddAB inhibitor project, absorbance (AID 435030);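 further: 0% = vehicle wells of infected cells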
Settings: at 11.9 µM, active compounds read high

inhibition, active:
CC(C)(C)NC(=O)COC(=O)c1cc(Cl)ccc1[N+](=O)[O-] 57.9%, C=CC1=C(C(=O)O)N2C(=O)[C@@H](NC(=O)/C(=N/OCC(=O)O)c3csc(N)n3)[C@H]2SC1 97.5%, CC(=O)N(O)CCCCCNC(=O)CCC(=O)N(O)CCCCCNC(=O)CCC(=O)N(O)CCCCCNC(=O)CCC(=O)O 22%, C=CC1=C(C(=O)O)N2C(=O)[C@@H](NC(=O)/C(=N\OCC(=O)O)c3csc(N)n3)[C@H]2SC1 99.5%

inhibition, inactive:
CC(C)(C)NC(=O)COC(=O)c1cc(Br)ccc1Cl 1.15%, O=C(c1nnc(-c2ccc(Cl)cc2)o1)C1CCCC1 0.77%, COC(=O)N/N=C/c1ccc(-c2ccc(Cl)c(Cl)c2)o1 1.71%, Nc1nonc1-n1nnc(C(=O)N/N=C/c2ccccc2O)c1CN1CCCC1 4.54%, CC(C)(C)CC(=O)Nc1nnc(SCC(=O)NCc2cccs2)s1 1.97%, CNc1ccc(SC#N)cc1 3.2%, O=C(OCC(=O)N1CCN(C(=O)c2ccco2)CC1)c1c(Cl)cccc1Cl 1.58%, O=C(C1=C(O)C(=O)N(CCOCCO)C1c1ccccn1)c1cccs1 (stereo not given) -0.51%, O=C1CCCC(O)=C1N=Nc1ccc2ncsc2c1 1.13%, CC(=O)Nc1ccc(NC(=O)CC2CCCC2)cc1 3.59%, CC(C)C[C@H]1CN=C(Nc2ccccc2)N1CC1CCCCC1 2.92%, O=C(C/C(=N\NC(=O)c1ccccc1Br)C(F)(F)F)c1cccs1 0.69%, O=c1oc2c(Cl)cc(Cl)cc2cc1-c1nnc(Nc2ccccc2F)s1 -1.06%, CN(NC(=O)C1CC(=O)N(c2ccccc2)C1)C1=NS(=O)(=O)c2ccccc21 (stereo not given) 1%, Cc1cnc(NC(=O)c2ccccn2)s1 -4.66%, O=C(Nc1ccc(Br)cn1)c1ccc([N+](=O)[O-])cc1Cl -0.17%, S=c1[nH]nc(-c2ccc(Cl)cc2)n1CC1CCCO1 (stereo not given) 0.6%, CCOc1ccc(NC(=O)CN(C)C(=O)Cc2sc(C)nc2-c2ccc(F)cc2)cc1OCC 1.75%, CSCc1ccc(C(=O)Nc2cc(C)cc(C)c2)cc1 0.9%, COc1ccccc1CNC(=O)Cn1c(=O)oc2cc(Cl)ccc21 4.32%, O=C(COC(=O)Cn1[nH]c(=O)c2ccccc2c1=O)Nc1c(Cl)cccc1C(F)(F)F -0.85%

From PubChem BioAssay AID435030 (The Scripps Research Institute Molecular Screening Center, 2010)
